SMILES strings stand for the structures.

The test system of this experiment is Toxoplasma gondii RH 2F1 tachyzoites (intracellular in HFF). The experiment in a line: parasite survival relative to DMSO control; higher = less antiparasitic activity, active = 20 or less. Particulars: 1 µM; 72 h. The gist of the method:
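Parasite survival was taken as the CPRG signal relative to DMSO-treated infected wells, given as a percentage. To obtain it, HFF cells (5 × 10^3 cells/well, 96-well plates) were infected for 3 h in D2 medium with 5 × 10^3 β-galactosidase-expressing Toxoplasma gondii RH-2F1 tachyzoites, then exposed to compound at 1 μM for 72 h at 37°C in 5% CO2. Absorbance at 570 nm was measured 30 min after CPRG was added to lysed cells, and 2 or more biological replicates were run.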
Consider `COC(=O)Nc1nc2ccccc2[nH]1`, for which the parasite survival was 53% (inactive).

On to `Cc1nc2ccc(Oc3ccccc3)cc2c2c1CCN2CCc1ccccc1`, for which the parasite survival is 8.56% (active).

For the compound `CCC(C)(C)c1ccc(CC(C)CN2C[C@@H](C)O[C@@H](C)C2)cc1` (stereo not given in full), the parasite survival was 35.1% (inactive).

Regarding `CNCC(=O)OCc1cccnc1N(C)C(=O)OC(C)[n+]1cnn(C[C@](O)(c2cc(F)ccc2F)[C@@H](C)c2nc(-c3ccc(C#N)cc3)cs2)c1` (stereo not given in full), the parasite survival was 35.6% (inactive).

Regarding `O=C(NC(=O)N1CCCc2ccccc21)c1ccc(Cl)cc1Cl`, the parasite survival was 55.9% (inactive).

For `Nc1nc(N)c2c(Sc3ccccc3)cccc2n1`, the parasite survival is 11.4% (active).

Take `Cc1ncc([N+](=O)[O-])n1CC(C)O` (stereo not given): the parasite survival is 48.2% (inactive).

For `Cc1cc(C2CCCCC2)n(O)c(=O)c1`, the parasite survival is 15.8% (active).

As to `NS(=O)(=O)c1ccc(NC(=O)NC(c2ccccc2)c2ccccc2)cc1`, the parasite survival is 32% (inactive).

With `COc1ccc(-n2cnc3cc(NCc4ccco4)ccc32)cc1`, the parasite survival is 35% (inactive).

With `Cc1cc(NS(=O)(=O)c2ccc(-c3ccc(F)cc3F)cc2)no1`, the parasite survival was 55% (inactive).

Turning to `Cc1ccc(N2CCC(CCOc3ccc(S(C)(=O)=O)cc3)CC2)nn1`, the parasite survival was 73.2% (inactive).

Turning to `COc1ccc(CNC(=O)C2CCN([C@H](C)c3cccc4ccccc34)CC2)cc1`, the parasite survival was 52% (inactive).

As to `Cc1c(F)cccc1NC(=O)Nc1ccc(Cl)c(S(=O)(=O)[C@H]2CCCNC2)c1O`, the parasite survival is 73.2% (inactive).

For `CCOC(=O)/C=C/[C@H](C[C@@H]1CCNC1=O)NC(=O)[C@H](CC)n1cccc(NC(=O)c2cc(C)on2)c1=O`, the parasite survival is 63.3% (inactive).

Take `O=C(O)C[C@H]1CC[C@H](c2ccc(-c3ccc(Nc4ccc(C(F)(F)F)nc4)cn3)cc2)CC1`: the parasite survival was 42.6% (inactive).

For `Fc1ccc2c(/C=C/c3cccnc3)c[nH]c2c1`, the parasite survival is 29.1% (inactive).

For `COC(=O)Nc1nc2c(C)cccc2[nH]1`, the parasite survival is 36.4% (inactive).

In the case of `O=C(NCc1ncc(C(F)(F)F)cc1Cl)c1c(Cl)cccc1Cl`, the parasite survival was 45.4% (inactive).

As to `CCc1ccccc1OCCN1CCCCCC1`, the parasite survival is 47.2% (inactive).

On to `CCCCc1ccc(C(=O)O)nc1`, for which the parasite survival was 54.6% (inactive).

Consider `CCCCN1C[C@H](O)[C@@H](O)[C@H](O)[C@H]1CO`, for which the parasite survival is 61.5% (inactive).

With `Cc1c(CN(C)C(=O)/C=C/c2cnc3c(c2)C(C)(C)C(=O)N3)oc2ccccc12`, the parasite survival is 54.1% (inactive).

Take `C=CCN(C(=O)OCc1ccc([N+](=O)[O-])cc1)C1CCN(CC[C@](C)(CN(C)S(=O)(=O)c2ccccc2)c2ccccc2)CC1`: the parasite survival is 35.5% (inactive).

In the case of `COc1cc(C2C3=C(CC(C)(C)CC3=O)Nc3ccccc3N2C(C)=O)ccc1OCc1ccccc1` (stereo not given), the parasite survival was 56.3% (inactive).

As to `C[C@H](Cn1cnc2c(N)ncnc21)OCP(=O)(O)O`, the parasite survival is 76.3% (inactive).

Regarding `Nc1nnnn1CCOc1c2[nH]c3ccc(Cl)cc3c2cc2c1[nH]c1ccc(Cl)cc12`, the parasite survival was 28.5% (inactive).

With `COc1cc(Cc2cnc(N)nc2N)cc(OC)c1OC`, the parasite survival is 52.6% (inactive).

Consider `C[C@H]1CC[C@@]2(O)C(C)(C)[C@@H]3CC[C@@]2(C)[C@H]1C3`, for which the parasite survival is 55.5% (inactive).

As for `O=C(Nc1nnc(-c2ccc(Cl)cc2)o1)c1ccc(F)cc1`, the parasite survival is 41.1% (inactive).

As to `CN1CCN(c2ccc3[nH]c(-c4ccc5[nH]c(-c6ccc(O)cc6)nc5c4)nc3c2)CC1`, the parasite survival was 35.3% (inactive).

Take `CCc1nc2ccccn2c1C(=O)NCc1ccccc1`: the parasite survival is 79.5% (inactive).

Turning to `O=C(O)c1ccc(-n2nc(-c3ccccc3O)nc2-c2ccccc2O)cc1`, the parasite survival was 25.7% (inactive).

Regarding `O=c1[nH]cnc2c1ncn2[C@H]1CC[C@@H](CO)O1`, the parasite survival was 79.3% (inactive).

As for `Fc1ccc(-n2cc(Cn3c(-c4cccc(F)c4)nc4ccccc43)nn2)cc1`, the parasite survival was 50.1% (inactive).

On to `C[N+]1(C)CCCC(OC(=O)C(O)(c2ccccc2)c2ccccc2)C1` (stereo not given), for which the parasite survival was 61.6% (inactive).

For the compound `OB1OCc2c1ccc(Cl)c2F`, the parasite survival was 77.1% (inactive).

As for `O=C(Nc1ccccc1)N(Cc1cc(Br)ccc1O)c1ccc(F)cc1`, the parasite survival was 21.3% (inactive).

As for `CC1(C)Cc2c(C#N)c(SCCc3ccccc3)nc(N3CCOCC3)c2CO1`, the parasite survival was 39.6% (inactive).

For `COc1cc(C)c2c(Oc3cccc(C(F)(F)F)c3)c(OC)cc(NC(C)CCCN)c2n1` (stereo not given), the parasite survival is 27.2% (inactive).

(Values after the supplement of paper PMC10941209.)
